Assay results taken from publication PMC4336329 (PLoS ONE, 2015).
About 14,000 (4.5%) of roughly 310,000 compounds showed an effect of 50% or more. Effects have a minus sign here. Only a selection was taken, and strong results are over-represented in it overall.

target: human ether-à-go-go-related gene (hERG) potassium channel (human, UniProt Q12809); assay: primary screen, population patch clamp on CHO cells stably expressing hERG; higher = less effect of the substance
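Also: peak tail current of the secondary pulse compared with the same well before compound.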

Chain of human ether-à-go-go-related gene (hERG) potassium channel (Q12809 whole entry, looked up): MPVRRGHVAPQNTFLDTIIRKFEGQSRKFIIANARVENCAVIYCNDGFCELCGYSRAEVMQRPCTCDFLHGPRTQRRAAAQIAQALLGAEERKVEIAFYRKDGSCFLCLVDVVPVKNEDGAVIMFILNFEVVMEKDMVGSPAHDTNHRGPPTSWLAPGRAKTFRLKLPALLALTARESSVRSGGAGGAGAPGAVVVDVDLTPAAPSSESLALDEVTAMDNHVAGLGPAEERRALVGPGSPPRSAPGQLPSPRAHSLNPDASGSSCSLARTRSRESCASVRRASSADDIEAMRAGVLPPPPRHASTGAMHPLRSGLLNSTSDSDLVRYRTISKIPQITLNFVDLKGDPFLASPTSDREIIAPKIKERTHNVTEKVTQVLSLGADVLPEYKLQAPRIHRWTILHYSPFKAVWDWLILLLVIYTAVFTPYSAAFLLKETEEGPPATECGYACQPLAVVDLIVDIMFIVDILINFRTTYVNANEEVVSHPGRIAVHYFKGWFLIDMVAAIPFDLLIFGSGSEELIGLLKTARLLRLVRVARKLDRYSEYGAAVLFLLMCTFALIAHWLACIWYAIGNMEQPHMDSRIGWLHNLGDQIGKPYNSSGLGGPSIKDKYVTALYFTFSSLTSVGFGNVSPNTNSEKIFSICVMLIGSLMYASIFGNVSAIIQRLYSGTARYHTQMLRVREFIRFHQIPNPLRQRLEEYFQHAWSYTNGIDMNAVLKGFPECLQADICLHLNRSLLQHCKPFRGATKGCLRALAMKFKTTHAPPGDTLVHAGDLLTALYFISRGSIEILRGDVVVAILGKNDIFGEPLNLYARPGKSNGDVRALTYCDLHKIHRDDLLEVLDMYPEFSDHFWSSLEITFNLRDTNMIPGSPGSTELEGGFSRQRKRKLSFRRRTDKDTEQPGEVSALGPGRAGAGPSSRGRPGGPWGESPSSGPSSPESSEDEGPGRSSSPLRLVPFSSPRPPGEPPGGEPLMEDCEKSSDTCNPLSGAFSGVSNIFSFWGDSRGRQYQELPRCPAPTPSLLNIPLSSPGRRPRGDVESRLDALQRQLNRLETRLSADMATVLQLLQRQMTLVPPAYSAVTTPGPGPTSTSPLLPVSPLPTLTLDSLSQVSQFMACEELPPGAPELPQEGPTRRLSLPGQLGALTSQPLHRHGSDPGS

Structure (SMILES)	hERG current change (%, negative = inhibition) at 10uM [%]
COC(C(=O)Nc1ccc(S(=O)(=O)Nc2ccc(F)cc2)cc1)c1ccccc1 (centres unmarked)	0.504
COc1ccccc1CN1CCC(n2nccc2NC(=O)CCCc2ccccc2)CC1	-85.2
O=C(Nc1ccccc1Cl)NC1(C(=O)N2CCOCC2)CCCCC1	17.5
Cl.OCCN1CCN(CC/C=C2/c3ccccc3Sc3ccc(Cl)cc32)CC1	-68.8
CC(C)c1csc(CN2CCC(CO)(Cc3cccc(F)c3)CC2)n1	-17.3
CCOCCCn1c(SCC(=O)Nc2ccc(NC(C)=O)cc2)nc2ccccc2c1=O	7.29
Cc1ccc(CS/C(Nc2ccccc2C)=C(\C#N)C(=O)NCc2ccco2)c(C)c1	9.03
CCOCCCNC(=O)Cc1ccc(-n2c(CC)nc3cccnc32)cc1	-8.18
O=c1c2ccccc2ncn1C1CCCCC1	-19.4
COc1ccc2nc(NC(=O)Cc3ccc(OC)c(S(=O)(=O)N4CCOCC4)c3)sc2c1	-22.1
COc1ccc(CN2CCN(c3ccc(F)cc3)CC2)c(OC)c1OC	-70.2
Cn1c(CCN2CCN(c3ccc(F)cc3)CC2)nc2cc(NC(=O)c3ccco3)ccc21	-63.6
[O-][Cl+3]([O-])([O-])[O-].c1ccc(C[n+]2ccccc2)cc1	-3.58
CCCNC(=O)c1c(C)cc(=O)oc1C	-6.11
CCCCn1c(SCC(=O)N2CCC(C(=O)OCC)CC2)nc2cc(S(N)(=O)=O)ccc21	-70.7
Cc1c2c(nc3ccccc13)CC(C)(C)CC2=O.Cl	0.994
COc1cccc(NC(=O)C(Cc2ccccc2)n2cccc2)c1 (centres unmarked)	-17
CCOC(=O)c1[nH]ncc1CN1CCCC(C(=O)c2ccc(C(C)(C)C)cc2)C1 (centres unmarked)	-17.6
O=C(Cc1ccccc1[N+](=O)[O-])N1CCN(c2ccccc2F)CC1	3.23
Cc1c(C)n(Cc2ccccc2)c2ncnc(NCCCN(C)C)c12	-28.4
CCCCCCCCNC(=O)CCNC(=O)c1ccc(C(C)(C)C)cc1	8
Cl.NS(=O)(=O)c1ccc(CCNCc2ccccc2OCc2ccc(Cl)cc2)cc1	-73.1
COC(=O)C1=C(C)N(Cc2ccccc2)C(=NCCc2cccnc2)N[C@H]1c1ccccc1	-63
COc1cc(C(=O)NCC2CCCO2)cc(OC)c1OC (centres unmarked)	16.8
O=C(CN(CCc1ccccc1)S(=O)(=O)c1ccc(Cl)cc1)N/N=C/c1ccccc1C(=O)O	14.6
Cc1ccc(N(Cc2ccco2)C(=O)c2cccc(S(=O)(=O)N(C)C)c2)cc1	-21.5
